Hit rate of the full screen: of about 190,000 compounds, about 570 (0.3%) were called active.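 Rule for the calls: active = z-score above 3 at 5 µM with at least 500 cells counted in the well; inconclusive = wells under 500 cells, flagged as cytotoxic or low count; inactive = the rest.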 For the sample, actives were picked, then their nearest neighbours and some compounds at random.
Assay: insulin promoter activators in MIN6 cells, imaging, high-content screening, mouse beta cells (AID 1625);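 for cell count: total cells summed across four imaged fields per well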
Conditions: MIN6 insulin promoter-GFP reporter, at 5 µM; cell count: measured here: cytotoxicity, nuclei count; z-score: stronger effect = higher value

Row | SMILES | cell count [cells] | z-score
1 | CN(CC(=O)Nc1ccc(F)cc1)CC(=O)Nc1ccc(Cl)c(S(=O)(=O)N2CCOCC2)c1 | 1070 | -0.46 (inactive)
2 | O=C1CCCCC(=O)c2ccccc2N1 | 1400 | 0.07 (inactive)
3 | Cc1nn(CC2CC2)c(=O)n1N(C)c1ncc(C(F)(F)F)cc1Cl | 1660 | -0.16 (inactive)
4 | NS(=O)(=O)c1cccc(NC(=O)CSc2nc3ccccc3n2-c2ccccc2)c1 | 1570 | -0.28 (inactive)
5 | CC(=O)Nc1nc(C)c(-c2csc(Nc3ccc(S(N)(=O)=O)cc3)n2)s1 | 1500 | -2.49 (inactive)
6 | CCN(CC)c1ccc(C(=O)N/N=C/c2ccc(N3CCOCC3)cc2)cc1 | 1830 | 3.38 (active)
7 | O=C(O)CC1=C(Nc2ccccc2)C(=O)N(c2ccccc2)C1c1ccc(Cl)cc1 (centres undefined) | 1370 | -0.28 (inactive)
8 | c1ccc(Nc2nc(N3CCOCC3)c3ccccc3n2)cc1 | 637 | -1.26 (inactive)
9 | O=c1c(-c2ccc(Cl)cc2)[n+]([O-])c2ccccc2n1OCc1nc2ccccc2[nH]1 | 1200 | -1.15 (inactive)
10 | O=C(CN1CCN(Cc2ccccc2)CC1)NC(c1ccccc1)c1ccccc1 | 847 | 0.25 (inactive)
11 | CC(C)(C)c1ccc(CCC2OCC(CN3CCOCC3)O2)cc1 (centres undefined) | 1070 | -0.91 (inactive)
12 | COc1ccc(C2C(C(=O)Nc3ccccc3OC)=C(C)Nc3nnnn32)c(OC)c1 (centres undefined) | 1590 | 0.06 (inactive)
13 | N/C(=N/O)c1cccn1Cc1ccccc1[N+](=O)[O-] | 1470 | 0.02 (inactive)
14 | COC(=O)c1sccc1NC(=O)COc1ccc(Cl)cc1 | 2220 | -0.38 (inactive)
15 | O=S(=O)(c1ccc(Cl)cc1)N1CCCN(c2ccc(C(F)(F)F)cn2)CC1 | 1100 | -0.98 (inactive)
16 | O=C(Nc1nnc(SCc2c(Cl)cccc2Cl)s1)c1cccc([N+](=O)[O-])c1 | 1070 | 0.41 (inactive)
17 | Cn1c(SCC(=O)c2ccc(F)cc2)nnc1-c1ccccn1 | 1430 | -0.19 (inactive)
18 | COCCNC(=O)c1onc(CSc2cccc(C)c2)c1C(=O)O | 1620 | 3.82 (active)
19 | O=C(COC(=O)/C=C/c1ccc2c(c1)OCO2)NC1CCS(=O)(=O)C1 (centres undefined) | 933 | -0.06 (inactive)
20 | CCOC(=O)C1CCN(C(=O)Nc2cccc(OC)c2)CC1 | 1010 | -0.44 (inactive)
21 | COC(=O)c1sccc1NC(=O)c1cc(OC)c(OC)c(OC)c1 | 1440 | 3.71 (active)
22 | CN(C)S(=O)(=O)c1cccc(-c2nn(-c3ccccc3)cc2/C=C2\SC(=S)N(CC(=O)O)C2=O)c1 | 1060 | -0.06 (inactive)

Row | SMILES | cell count [cells] | z-score
23 | Cc1cccc(C(=O)Nc2ccccc2C(=O)NCc2cccnc2)c1 | 1550 | 0.35 (inactive)
24 | CN(c1ccccc1)c1ccc(/C=c2\s/c(=C(/C#N)C(=O)C(C)(C)C)n(Cc3ccco3)c2=O)cc1 | 1460 | 12.8 (active)
25 | O=C(CC1Nc2ccccc2NC1=O)Nc1ccccc1NC(=O)CC1Nc2ccccc2NC1=O (centres undefined) | 1140 | 0.1 (inactive)
26 | O=C(Cc1cccc2ccccc12)NCCC1=CCCCC1 | 1280 | -0.27 (inactive)
27 | S=c1[nH]nc(-c2cccs2)n1/N=C/c1cn(-c2ccccc2)nc1-c1ccc(Cl)cc1 | 941 | -0.14 (inactive)
28 | CCOC(=O)c1ccc(S(=O)(=O)N(CCO)Cc2cc3cc(OC)c(OC)cc3[nH]c2=O)cc1 | 1080 | -0.14 (inactive)
29 | CN1CCN(c2ccc(S(=O)(=O)N3CCOCC3)cc2NC(=O)CCc2ccccc2)CC1 | 1040 | 0.32 (inactive)
30 | Cc1ccc(-n2c(Cc3cccs3)nnc2SCC(=O)OC(C)C)cc1 | 993 | 3.05 (active)
31 | Cc1cc(C(=O)N/N=C/c2ccc(N3CCOCC3)cc2)c(C)o1 | 987 | 0.32 (inactive)
32 | O=C(CS(=O)(=O)Cc1ccccc1)NCC1CCCO1 (centres undefined) | 1220 | -0.17 (inactive)
33 | CSc1nc(-c2ccco2)nn1C(=O)c1ccccc1Cl | 983 | -0.05 (inactive)
34 | Cc1nc(Cl)c(C#N)c2c1CCCC2 | 1110 | 0.33 (inactive)
35 | Cc1c(C(=O)N2CCCc3ccccc32)sc2nc(-c3ccccc3)cn12 | 661 | 1.22 (inactive)
36 | COCc1cc(=O)[nH]c(SC)n1 | 1140 | -0.01 (inactive)
37 | CC(C)NC(=O)/C(C#N)=C\c1ccc(N(C)C)c(Br)c1 | 1460 | 0.33 (inactive)
38 | Cc1cc(C)cc(NC(=O)C2CCN(c3nc(C)cc(C)n3)CC2)c1 | 1460 | -0.69 (inactive)
39 | O=C(NCCCN1CCCCCC1)C1CC(=O)N(C2CCCC2)C1 (centres undefined) | 1560 | 4.02 (active)
40 | COc1ccc(Nc2cc(=O)n(-c3ccccc3)c3c2c(=O)n(C)c(=O)n3C)cc1 | 991 | 0.04 (inactive)
41 | Cc1nc2c(c(=O)n1Cc1ccco1)c1nc3ccccc3nc1n2Cc1ccccc1 | 1260 | -1.6 (inactive)
42 | O=C(Cc1cccs1)Nc1nnc(C2CC2)s1 | 1650 | 1.57 (inactive)
43 | OC(c1ccccc1)C(CN1CCOCC1)c1ccccc1 (centres undefined) | 1160 | -0.19 (inactive)
44 | Cc1ccc(CNC(=O)C2CC(=O)N(C3CCCCCCC3)C2)cc1 (centres undefined) | 1550 | -0.31 (inactive)

Row | SMILES | cell count [cells] | z-score
45 | CC(=O)Nc1ccc(NC(=O)COc2ccc(S(=O)(=O)NC(C)c3ccccc3)cc2)cc1 (centres undefined) | 1520 | -0.4 (inactive)
46 | O=S(=O)(NC(=S)Nc1ccccc1)c1ccc(F)cc1 | 1080 | -0.63 (inactive)
47 | CN1CCN(C(=O)/C(=C\c2ccc3c(c2)OCO3)NC(=O)c2cccs2)CC1 | 1300 | 0.04 (inactive)
48 | Cc1ccccc1NC(=S)NNC(=O)c1cccc(Br)c1 | 1120 | 0.03 (inactive)
49 | CCOC(=O)C1=C(CN2CCCCCC2)NC(=O)NC1c1cccc([N+](=O)[O-])c1 (centres undefined) | 1200 | 0.23 (inactive)
50 | Cc1ccc(OCC(=O)c2cc(C)n(Cc3ccco3)c2C)c([N+](=O)[O-])n1 | 717 | 0.32 (inactive)
51 | Cc1cc(C)c2[nH]c(=O)c(CN(Cc3ccccc3)C(=S)NCCCN(C)C)cc2c1 | 1260 | -0.25 (inactive)
52 | Cc1ccc(OCC(=O)Nc2nnc(-c3ccco3)s2)cc1 | 1050 | -0.23 (inactive)
53 | CN1CCN(C(c2cc3cc4c(cc3[nH]c2=O)OCCO4)c2nnnn2C2CCCC2)CC1 (centres undefined) | 1180 | -0.16 (inactive)
54 | O=c1c([N+](=O)[O-])cccn1Cc1ccc(F)cc1Cl | 1280 | 3.36 (active)
55 | CC(C)OP(=O)(OC(C)C)C(Nc1ccccc1)c1cccc([N+](=O)[O-])c1 (centres undefined) | 992 | -0.35 (inactive)
56 | Oc1ccc(/C=N/Nc2nc(-c3ccccc3F)nc3ccccc23)c(O)c1 | 1070 | 3.69 (active)
57 | Cc1occc1C(=O)N1CCCc2ccccc21 | 1220 | 0.1 (inactive)
58 | O=C1N(c2ccccc2)C(=Nc2ccccc2)SC12CC2 | 1070 | -0.2 (inactive)
59 | COc1ccc(C(=O)C2CCCN(C(=O)c3cc4nc(C)cc(C)n4n3)C2)cc1F (centres undefined) | 1470 | -0.02 (inactive)
60 | N#C/C(=C\N1CCOCC1)S(=O)(=O)c1ccc(Cl)cc1 | 930 | -0.15 (inactive)
61 | O=S(=O)([N-]c1nc2ccccc2nc1-[n+]1ccc(Cc2ccccc2)cc1)c1ccc(Br)s1 | 1020 | -0.15 (inactive)
62 | COc1ccc([N+](=O)[O-])cc1N(CC(O)CN(CC(C)C)CC(C)C)S(=O)(=O)c1ccc(C)cc1 (centres undefined) | 984 | 0.3 (inactive)
63 | O=C(Cc1nn[nH]n1)NCCC1=CCCCC1 | 1260 | -0.63 (inactive)
64 | O=C(Nc1ccc2c(c1)OCCO2)C1CCCN(c2ncccn2)C1 (centres undefined) | 1560 | -0.18 (inactive)
65 | O=C(NCCc1csc(-c2ccccc2)n1)c1ccccc1F | 879 | 4.15 (active)
66 | CC(C)c1nc(SCC(=O)NC(=O)NC(C)(C)C)n[nH]1 | 976 | -0.03 (inactive)

Row | SMILES | cell count [cells] | z-score
67 | O=C(Nc1nnc(Cc2ccccc2)s1)c1cnccn1 | 1430 | 0.26 (inactive)
68 | COC(=O)c1sccc1NC(=O)c1csc2c1CCCC2 | 1260 | -0.75 (inactive)
69 | Cc1nc2ccccc2nc1N/N=C/c1ccc(O)cc1O | 1210 | -3.3 (inactive)
70 | COc1ccccc1N1CCN(C(=O)CSc2ncnc3c2cnn3-c2ccc(C)c(C)c2)CC1 | 959 | -0.23 (inactive)
71 | Cc1cc2c(c(=O)n1Cc1ccco1)C(c1ccccc1)C(C#N)=C(N)O2 (centres undefined) | 961 | -0.43 (inactive)
72 | CNC(=S)NNC(=O)c1cccn(Cc2ccccc2)c1=O | 1390 | -0.17 (inactive)
73 | O=C1CCCCC1C(=O)c1ccccc1 (centres undefined) | 991 | -0.12 (inactive)
74 | CCC(C)N(C)C1CCN(C(=S)Nc2ccc(OC)cc2)CC1 (centres undefined) | 1120 | 0.62 (inactive)
75 | CCOc1c2ccc(C(=O)NCc3ccc(OC(F)(F)F)cc3)cc2nn1C | 1370 | 2.39 (inactive)
76 | [O-][N+]12CCCCC1CCCC2CO (centres undefined) | 977 | 0.05 (inactive)
77 | CCc1nnc(NC(=O)CCC(=O)O)s1 | 879 | -0.23 (inactive)
78 | O=C(COC(=O)C12CC3CC(CC(O)(C3)C1)C2)NC12CC3CC(CC(C3)C1)C2 | 1360 | -1.25 (inactive)
79 | COc1ccc(C2C(C(=O)N3CCN(c4ccc(OC)cc4)CC3)c3ccccc3C(=O)N2C)cc1 (centres undefined) | 1330 | -1.17 (inactive)
80 | COc1ccc(Cc2nnc(NC(=O)Cc3cccs3)s2)cc1 | 1270 | 3.48 (active)
81 | O=C(CSc1ccc(-c2ccccc2)nn1)NCC1CCCO1 (centres undefined) | 1230 | 3.02 (active)
82 | O=C(COC(=O)CNC(=O)c1ccco1)Nc1ccc(F)cc1 | 1320 | -0.26 (inactive)
83 | O=C(NCCc1ccccn1)c1cccnc1Oc1ccc(Cl)cc1 | 1560 | -0.11 (inactive)
84 | CCOC(=O)C1=NN(c2ccc(Cl)cc2)/C(=C/C2=NCCc3cc(OC)c(OC)cc32)S1 | 1380 | 0.35 (inactive)
85 | CC(C)(C)c1cc(C(=O)NCc2cccnc2)ccn1 | 1480 | 4.34 (active)
86 | CCOC(=O)CSc1nc2c(sc(=S)n2CCc2ccccc2)c(=O)n1Cc1ccco1 | 1440 | -0.59 (inactive)
87 | O=C(CSc1nc2ccccc2s1)Nc1ccc(C(=O)O)cc1 | 1290 | 0.75 (inactive)

From PubChem BioAssay AID1625 (Sanford-Burnham Center for Chemical Genomics, 2009)
